Data from PubChem BioAssay (NCATS).
Results filed as inconclusive are left out. Calls of active or inactive are those of the source. Unless noted, the call rests on the fitted dose curve; in most records, active means well fitted curve in the direction sought with a large enough effect; inconclusive means small, poorly fitted or top-dose-only effect, or another doubt; inactive means no such curve, though single readings can be large; an effect the other way counts as inactive or inconclusive.

How the values were obtained:
[1] = target: Lysosomal acid glucosylceramidase (Homo sapiens) (UniProt P04062); experiment: Glucocerebrosidase-p2 (AID 348; in the data active means potency below about 10 µM; further: potency means the concentration at half of the fitted maximal effect); settings: purified GBA, blue fluorogenic substrate, 40 min
Sequence of Lysosomal acid glucosylceramidase (Homo sapiens) (P04062 whole entry, looked up): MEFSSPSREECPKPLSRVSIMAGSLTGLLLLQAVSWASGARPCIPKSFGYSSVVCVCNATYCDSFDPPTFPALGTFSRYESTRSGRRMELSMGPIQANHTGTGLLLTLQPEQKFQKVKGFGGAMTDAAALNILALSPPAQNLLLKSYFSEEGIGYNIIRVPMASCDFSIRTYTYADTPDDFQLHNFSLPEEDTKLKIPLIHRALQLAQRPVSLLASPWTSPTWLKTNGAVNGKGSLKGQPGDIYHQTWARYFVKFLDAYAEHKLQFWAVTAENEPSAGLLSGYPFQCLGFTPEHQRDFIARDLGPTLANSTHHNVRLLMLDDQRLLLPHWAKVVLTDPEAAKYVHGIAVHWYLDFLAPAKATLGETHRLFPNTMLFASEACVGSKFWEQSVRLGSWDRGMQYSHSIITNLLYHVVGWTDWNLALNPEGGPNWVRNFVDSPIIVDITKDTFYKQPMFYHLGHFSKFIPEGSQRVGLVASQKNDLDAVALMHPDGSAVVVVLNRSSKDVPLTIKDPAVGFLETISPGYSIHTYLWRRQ
In short: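 Normal human glucocerebrosidase (0.2 nM) with blue fluorogenic substrate (80 uM final) in citrate/phosphate pH 5.9 with 10mM sodium taurocholate, 0.01% tween-20; 40 min RT, NaOH/glycine stop; fluorescence Ex 365/Em 440; AC50 from a titration from 0.6 nM upwards.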

[2] = AP1 Signaling Pathway (AID 357; active means well fitted curve in either direction with a large enough effect, not every such curve was filed as active; further: on the % scale 0 is the no-effect control and ±100 the full control effect); settings: ME-180 AP-1-bla reporter, EGF-induced, beta-lactamase ratio, 5 h; at 7.69 µM (top of the series) unless noted
In short: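 ME-180 cells with beta-lactamase reporter under AP-1 response element, stimulated with EC50 EGF; compounds tested in titration series, 5 h at 37 °C. CCF4 substrate added 2.5 h at room temperature; 460/530 nm emission ratio gave %activity and AC50.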

[3] = target: Cytochrome P450 1A2 (Homo sapiens) (UniProt P05177); experiment: p450-cyp1a2 (AID 410; calls by dose curve; further: potency means the concentration at half of the fitted maximal effect)
Sequence of Cytochrome P450 1A2 (Homo sapiens) (P05177 whole entry, looked up): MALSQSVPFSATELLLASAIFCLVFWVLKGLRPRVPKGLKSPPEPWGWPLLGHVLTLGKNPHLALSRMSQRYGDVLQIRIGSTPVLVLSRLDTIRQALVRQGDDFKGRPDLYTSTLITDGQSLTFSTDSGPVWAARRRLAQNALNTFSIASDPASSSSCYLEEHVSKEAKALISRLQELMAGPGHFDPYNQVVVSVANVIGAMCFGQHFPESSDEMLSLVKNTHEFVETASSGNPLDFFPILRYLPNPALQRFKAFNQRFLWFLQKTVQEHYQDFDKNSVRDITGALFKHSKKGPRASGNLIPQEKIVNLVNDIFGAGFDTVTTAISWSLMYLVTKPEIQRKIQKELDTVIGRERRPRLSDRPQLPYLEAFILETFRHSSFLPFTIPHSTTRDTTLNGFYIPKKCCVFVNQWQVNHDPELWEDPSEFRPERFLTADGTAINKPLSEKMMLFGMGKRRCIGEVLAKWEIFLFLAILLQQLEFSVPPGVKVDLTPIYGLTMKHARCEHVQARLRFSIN
In short: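 Read-out is luminescence from luciferin produced by CYP1A2 demethylation of Luciferin-ME (100uM, at Km). Detection reagent stopped the 60 min NADPH-dependent reaction; signals were normalized to 57 uM furafylline.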

[4] = NFAT Signaling Pathway (AID 444; active means well fitted curve in either direction with a large enough effect, not every such curve was filed as active;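 further: carbachol stimulus at about its EC50 of 1 µM final; on the % scale 0 is the no-effect control and ±100 the full control effect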); settings: Jurkat NFAT-bla M1, carbachol, beta-lactamase ratio, 5 h; at 7.69 µM (top of the series) unless noted
In short: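 Jurkat cells carrying an NFAT-driven β-lactamase reporter and co-transfected muscarinic M1 receptor were treated with compound plus carbachol (1 uM final, an EC50 level) for 5 h at 37 °C. CCF4 loading followed for 1 h at RT; 460/530 nm ratio gave %activity.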

[5] = Stat Signaling Pathway (AID 446; active means well fitted curve in either direction with a large enough effect, not every such curve was filed as active;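 further: ME-180 cervical cancer cells given 40 pM IL-6 alongside compound; SIE-controlled beta-lactamase reporter measured as 460/530 nm FRET emission ratio; on the % scale 0 is the no-effect control and ±100 the full control effect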); settings: ME-180 SIE beta-lactamase reporter, IL-6 stimulated, 5 h; at 7.69 µM (top of the series) unless noted
In short: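 Overnight-plated ME-180 cells bearing a STAT Inducible Element beta-lactamase reporter; 5 h co-exposure to compound and 40 pM IL-6; values normalized to 300 pM IL-6 and 125 nM JAK inhibitor controls.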

[6] = target: Glucocorticoid receptor (Homo sapiens) (UniProt P04150); experiment: GR-GFP Redistribution (AID 450;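 active means compounds whose dose series gives a full or clear partial fitted curve of increased nuclear translocation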; further: potency means the concentration at half of the fitted maximal effect); settings: U2OS GR-GFP nuclear translocation, laser cytometry, 2 h
Sequence of Glucocorticoid receptor (Homo sapiens) (P04150 whole entry, looked up, the tested form may be a part): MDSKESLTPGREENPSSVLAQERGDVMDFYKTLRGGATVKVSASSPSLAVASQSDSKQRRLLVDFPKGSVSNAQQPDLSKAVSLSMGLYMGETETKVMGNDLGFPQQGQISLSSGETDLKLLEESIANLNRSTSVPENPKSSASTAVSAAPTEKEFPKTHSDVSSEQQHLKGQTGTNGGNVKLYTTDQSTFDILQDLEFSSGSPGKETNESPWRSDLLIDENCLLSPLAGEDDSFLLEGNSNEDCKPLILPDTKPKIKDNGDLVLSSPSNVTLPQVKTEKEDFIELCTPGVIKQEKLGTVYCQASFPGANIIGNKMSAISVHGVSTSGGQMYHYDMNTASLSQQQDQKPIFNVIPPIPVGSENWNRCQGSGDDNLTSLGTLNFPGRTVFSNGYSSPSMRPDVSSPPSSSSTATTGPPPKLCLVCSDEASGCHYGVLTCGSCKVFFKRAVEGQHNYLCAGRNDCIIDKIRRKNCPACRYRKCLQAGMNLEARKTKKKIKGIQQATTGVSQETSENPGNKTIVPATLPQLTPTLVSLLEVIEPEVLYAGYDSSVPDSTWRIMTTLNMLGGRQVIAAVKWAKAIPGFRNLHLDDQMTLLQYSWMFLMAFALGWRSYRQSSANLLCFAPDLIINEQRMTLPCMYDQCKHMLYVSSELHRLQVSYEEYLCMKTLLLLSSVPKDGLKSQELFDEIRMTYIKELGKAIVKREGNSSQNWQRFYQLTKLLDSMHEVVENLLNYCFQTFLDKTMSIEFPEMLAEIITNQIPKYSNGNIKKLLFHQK

[7] = target: Glucocorticoid receptor (Homo sapiens) (UniProt P04150); experiment: GR-EFC Redistribution (AID 451; calls by dose curve; further: potency means the concentration at half of the fitted maximal effect); settings: CHO-K1 GR-EFC translocation, beta-gal luminescence, 2 h
In short: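 CHO-K1 cells stably expressing nuclear-localized β-gal enzyme acceptor and GR fused C-terminally to the enzyme donor fragment; ligand-driven nuclear translocation restores β-gal by complementation. Compounds titrated up to 46 uM final, 2 h at 37 °C; luminescence read.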

[8] = target: Mitogen-activated protein kinase 10 (Mus musculus) (UniProt Q61831); experiment: JNK3 AlphaScreen Assay (AID 530; active means well fitted curve in either direction with a large enough effect, not every such curve was filed as active;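 further: kinase came from lysate of stimulated human HepG2 cells; signal reports phosphorylation of biotinylated GST-cJun 1-79 at Ser73 with 10 µM ATP; on the % scale 0 is the no-effect control and ±100 the full control effect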)
In short: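 Biotinylated GST-cJun(1-79) served as substrate for JNK3 in HepG2 lysates stimulated with IL-1beta and TNF-alpha. ATP was 10 uM final, pH 7.6. Ser73 phosphorylation was quantified by AlphaScreen (680 nm excitation).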

[9] = target: 3',5'-cyclic-AMP phosphodiesterase 4B (Homo sapiens) (UniProt Q07343); experiment: qHTS Assay for Inhibitors of PDE-IV (AID 607; active means well fitted activation curve with a large enough effect in the main read-out, with a control signal flat, not every such curve was filed as active; further: % of control where 0% means no effect)
Sequence of 3',5'-cyclic-AMP phosphodiesterase 4B (Homo sapiens) (Q07343 whole entry, looked up): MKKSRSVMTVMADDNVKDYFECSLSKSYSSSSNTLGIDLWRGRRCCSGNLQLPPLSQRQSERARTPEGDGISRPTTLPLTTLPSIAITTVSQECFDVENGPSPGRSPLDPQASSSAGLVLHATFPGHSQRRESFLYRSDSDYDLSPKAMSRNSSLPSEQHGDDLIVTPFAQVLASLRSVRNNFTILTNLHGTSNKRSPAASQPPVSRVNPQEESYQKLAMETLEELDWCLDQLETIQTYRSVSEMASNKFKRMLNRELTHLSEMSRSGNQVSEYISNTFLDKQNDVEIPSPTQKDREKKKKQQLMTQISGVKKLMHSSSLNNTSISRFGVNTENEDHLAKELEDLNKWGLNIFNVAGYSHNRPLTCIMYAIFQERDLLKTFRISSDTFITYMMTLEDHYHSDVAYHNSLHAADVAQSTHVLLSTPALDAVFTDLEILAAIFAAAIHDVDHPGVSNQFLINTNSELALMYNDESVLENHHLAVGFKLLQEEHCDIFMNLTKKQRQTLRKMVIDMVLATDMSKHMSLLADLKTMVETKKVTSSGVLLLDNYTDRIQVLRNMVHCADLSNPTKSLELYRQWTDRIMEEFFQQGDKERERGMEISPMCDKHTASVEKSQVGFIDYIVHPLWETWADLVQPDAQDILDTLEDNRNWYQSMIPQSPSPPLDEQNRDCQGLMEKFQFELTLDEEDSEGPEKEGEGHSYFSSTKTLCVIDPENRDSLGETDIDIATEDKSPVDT
In short: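 Live HEK293 cells with a modified cyclic nucleotide-gated (CNG) channel report intracellular cAMP via membrane-potential dye fluorescence (ex 535/em 590 nm). Endogenous PDE-IV was targeted. Compounds were tested at up to 22.9 uM final; RO 20-1724 100 uM served as control.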

[10] = target: Cytochrome P450 3A4 (Homo sapiens) (UniProt P08684); experiment: qHTS Assay for Activators of Cytochrome P450 3A4 (AID 885); further: nearly all actives have a fitted effect of over 65% in size
Sequence of Cytochrome P450 3A4 (Homo sapiens) (P08684 whole entry, looked up): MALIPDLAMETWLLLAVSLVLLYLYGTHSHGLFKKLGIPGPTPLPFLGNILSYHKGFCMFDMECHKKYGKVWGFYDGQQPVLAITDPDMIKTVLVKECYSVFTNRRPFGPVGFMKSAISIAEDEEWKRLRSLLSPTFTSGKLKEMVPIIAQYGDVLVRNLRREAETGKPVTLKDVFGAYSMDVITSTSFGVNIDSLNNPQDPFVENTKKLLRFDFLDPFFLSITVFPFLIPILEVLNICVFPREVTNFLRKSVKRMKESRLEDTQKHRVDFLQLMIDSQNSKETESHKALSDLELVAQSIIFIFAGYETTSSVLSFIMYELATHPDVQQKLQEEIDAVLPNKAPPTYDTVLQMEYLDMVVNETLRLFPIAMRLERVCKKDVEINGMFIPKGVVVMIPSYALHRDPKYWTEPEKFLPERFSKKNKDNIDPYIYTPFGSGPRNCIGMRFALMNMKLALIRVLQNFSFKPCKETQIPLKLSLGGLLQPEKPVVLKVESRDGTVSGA
In short: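 Using 20nM recombinant human CYP3A4 in potassium phosphate (200mM), substrate Luciferin-PPXE at 25uM, luminescent luciferin detection followed a 60-min RT NADPH reaction; data scaled to 57 uM ketoconazole.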

[11] = target: Dual specificity protein kinase CLK4 (Homo sapiens) (UniProt Q9HAZ1); experiment: qHTS Assay for Inhibitors of CDC-like Kinase 4 (Kinase-Glo Assay) (AID 1770); further: nearly all actives have a fitted effect of over 65% in size; further: potency means the concentration at half of the fitted maximal effect
Sequence of Dual specificity protein kinase CLK4 (Homo sapiens) (Q9HAZ1 whole entry, looked up): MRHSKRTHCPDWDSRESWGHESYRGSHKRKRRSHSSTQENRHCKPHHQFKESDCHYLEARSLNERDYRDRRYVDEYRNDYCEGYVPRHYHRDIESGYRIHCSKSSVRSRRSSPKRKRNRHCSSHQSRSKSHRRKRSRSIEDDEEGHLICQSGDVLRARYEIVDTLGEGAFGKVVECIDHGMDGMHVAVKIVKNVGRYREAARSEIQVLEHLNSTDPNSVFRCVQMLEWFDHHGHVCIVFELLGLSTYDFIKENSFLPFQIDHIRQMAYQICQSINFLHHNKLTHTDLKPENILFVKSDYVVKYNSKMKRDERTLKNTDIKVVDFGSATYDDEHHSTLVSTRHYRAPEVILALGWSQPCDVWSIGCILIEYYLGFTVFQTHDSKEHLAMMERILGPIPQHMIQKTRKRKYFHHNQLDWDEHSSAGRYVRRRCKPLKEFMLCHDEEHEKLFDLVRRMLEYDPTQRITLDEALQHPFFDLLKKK
In short: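 25 nM Clk4 with 100 uM RS repeat peptide and 1 uM ATP (final) in Tris pH7.5, 10 mM MgCl2, 4.5 h at room temperature. Remaining ATP measured by Kinase-Glo luciferase luminescence.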

[12] = target: Dual specificity protein kinase CLK4 (Homo sapiens) (UniProt Q9HAZ1); experiment: qHTS Assay for Inhibitors of CDC-like Kinase 4 (ADP-Glo Assay) (AID 1771); further: nearly all actives have a fitted effect of over 70% in size; further: potency means the concentration at half of the fitted maximal effect
In short: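 In this ADP-Glo format, 1 uM ATP and 100 uM RS peptide served as substrates for 25 nM Clk4 in Mg2+/EGTA/DTT/Triton buffer; reactions ran 1 hr at room temperature before luminescent ADP quantification.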

[13] = Primary qHTS for small molecule stabilizers of the endoplasmic reticulum resident proteome: Secreted ER Calcium Modulated Protein (SERCaMP) assay (AID 1508630); further: on the % scale 0 is the no-effect control and ±100 the full control effect
In short: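 The SH-SY5Y reporter protocol was run at 3 concentrations up to 38.3 uM (primary) or 11 concentrations (follow-up): 16 h compound, 100 nM thapsigargin for 4 h, then extracellular luciferase luminescence.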

[14] = target: Ubiquitin carboxyl-terminal hydrolase 1 (Homo sapiens) (UniProt O94782); experiment: Inhibitors of USP1/UAF1: Pilot qHTS (AID 504865);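 further: rhodamine fluorescence freed from ubiquitin-rhodamine substrate followed over time; top concentration of the series differs between compounds; on the % scale 0 is the no-effect control and ±100 the full control effect; nearly all actives have a fitted effect of over 35% in size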
Sequence of Ubiquitin carboxyl-terminal hydrolase 1 (Homo sapiens) (O94782 whole entry, looked up): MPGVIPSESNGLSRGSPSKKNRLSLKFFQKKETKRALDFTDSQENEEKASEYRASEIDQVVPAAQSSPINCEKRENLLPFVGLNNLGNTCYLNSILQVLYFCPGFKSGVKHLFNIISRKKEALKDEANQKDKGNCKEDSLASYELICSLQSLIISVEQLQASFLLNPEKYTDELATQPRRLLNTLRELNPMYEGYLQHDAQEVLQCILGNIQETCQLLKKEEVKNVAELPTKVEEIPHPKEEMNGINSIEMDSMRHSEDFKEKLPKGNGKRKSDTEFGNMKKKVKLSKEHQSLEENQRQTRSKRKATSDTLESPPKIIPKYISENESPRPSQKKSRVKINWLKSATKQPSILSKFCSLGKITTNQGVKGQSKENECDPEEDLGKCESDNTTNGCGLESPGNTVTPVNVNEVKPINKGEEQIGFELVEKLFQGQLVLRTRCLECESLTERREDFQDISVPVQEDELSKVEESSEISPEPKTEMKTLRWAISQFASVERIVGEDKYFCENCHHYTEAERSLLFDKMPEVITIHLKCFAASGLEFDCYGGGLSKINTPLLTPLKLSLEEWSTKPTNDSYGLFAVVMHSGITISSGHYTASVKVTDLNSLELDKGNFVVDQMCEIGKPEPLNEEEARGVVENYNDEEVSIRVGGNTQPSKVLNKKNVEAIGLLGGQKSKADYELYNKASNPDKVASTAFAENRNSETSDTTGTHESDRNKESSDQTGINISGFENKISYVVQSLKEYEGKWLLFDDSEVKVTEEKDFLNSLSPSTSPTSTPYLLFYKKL
In short: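 USP1/UAF1 complex at 1 nM preincubated 15 min at room temperature with compound, then Ub-Rho substrate added at 150 nM final. Fluorescence (480/540 nm) read kinetically in 50 mM HEPES pH 7.8, 0.5 mM EDTA, 1 mM TCEP, 0.1 mg/ml BSA, 0.01% Tween-20.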

[15] = target: Cytochrome P450 2C9 (Homo sapiens) (UniProt P11712); experiment: qHTS Assay for Inhibitors and Substrates of Cytochrome P450 2C9 (AID 883); further: on the % scale 0 is the no-effect control and ±100 the full control effect; nearly all actives have a fitted effect of over 60% in size
In short: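 Human CYP2C9 (10nM) hydroxylated Luciferin-H (100uM, at its KM) to luciferin in 25mM KPO4. Compound was preincubated 10 min at 37C, then NADPH regeneration started a 60 min reaction at 37C. Luminescence was read after detection reagent, normalized to 57uM sulphaphenazole.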

[16] = target: Cytochrome P450 3A4 (Homo sapiens) (UniProt P08684); experiment: qHTS Assay for Inhibitors and Substrates of Cytochrome P450 3A4 (AID 884); further: potency means the concentration at half of the fitted maximal effect; nearly all actives have a fitted effect of over 50% in size
In short: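 Luminescent readout of luciferin produced by CYP3A4 (20 nM) dealkylation of Luciferin-PPXE, 25 uM (its KM). NADPH-driven reaction ran 60 min at RT after 10 min compound preincubation; data scaled to 57 uM ketoconazole as 100% inhibition.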

[17] = target: Cytochrome P450 2C19 (Homo sapiens) (UniProt P33261); experiment: qHTS Assay for Inhibitors and Substrates of Cytochrome P450 2C19 (AID 899); further: potency means the concentration at half of the fitted maximal effect; nearly all actives have a fitted effect of over 60% in size
Sequence of Cytochrome P450 2C19 (Homo sapiens) (P33261 whole entry, looked up): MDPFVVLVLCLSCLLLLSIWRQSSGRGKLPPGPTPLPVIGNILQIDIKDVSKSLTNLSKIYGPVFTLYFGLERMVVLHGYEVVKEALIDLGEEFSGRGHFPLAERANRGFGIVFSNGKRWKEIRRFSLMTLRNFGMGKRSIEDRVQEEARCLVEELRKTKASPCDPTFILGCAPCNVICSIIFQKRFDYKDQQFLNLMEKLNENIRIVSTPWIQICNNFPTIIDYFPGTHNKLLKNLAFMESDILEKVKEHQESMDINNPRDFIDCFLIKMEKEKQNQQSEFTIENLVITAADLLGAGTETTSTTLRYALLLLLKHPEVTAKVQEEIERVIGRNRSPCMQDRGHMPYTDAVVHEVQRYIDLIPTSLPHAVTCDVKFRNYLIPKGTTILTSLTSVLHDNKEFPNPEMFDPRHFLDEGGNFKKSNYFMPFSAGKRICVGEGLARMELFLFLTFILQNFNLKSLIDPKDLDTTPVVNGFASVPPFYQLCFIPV
In short: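 Human CYP2C19 (5nM) with Luciferin-H EGE at 10uM (its KM) in 50mM KPO4 was preincubated with compound for 10 min at 37C. NADPH regeneration started a 60 min 37C reaction. Luciferin was read by luminescence, normalized to 57uM ketoconazole.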

[18] = qHTS Assay for Identification of Small Molecule Agonists for Hypoxia Response Element Signaling Pathway (AID 914; active means well fitted activation curve with a large enough effect in the signal ratio, with a control signal flat, not every such curve was filed as active; the % refers to the signal ratio; further: potency means the concentration at half of the fitted maximal effect); settings: ME-180 HRE-bla reporter, beta-lactamase ratio, CoCl2, 17 h; activation: active compounds read high
In short: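 ME-180 cells carrying an HRE-driven beta-lactamase reporter were treated with compounds in a titration series plus an EC50 level of CoCl2 for 17 h at 37 degrees Celsius; CCF4 readout as the 460nm/530nm ratio gave AC50 values.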

[19] = target: Dual specificity protein kinase CLK4 (Homo sapiens) (UniProt Q9HAZ1); experiment: qHTS Assay for Inhibitors of CDC-like Kinase 4 (ADP-FP Assay) (AID 1795);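 further: recombinant human CLK4 phosphorylating RS repeat peptide at 1 µM ATP; on the % scale 0 is the no-effect control and ±100 the full control effect; nearly all actives have a fitted effect of over 60% in size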
In short: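 Recombinant Clk4 (6.25 nM) phosphorylated 100 uM RS repeat peptide with 1 uM ATP in 25 mM Tris pH 7.5, 10 mM MgCl2, 0.5 mM EGTA, 2.5 mM DTT, 0.01% Triton X-100 for 1 h. ADP was detected by Transcreener ADP2 competitive fluorescence polarization after 30 min at room temperature.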

CNc1nc(-c2ccoc2)nc2ccccc12
active: Potency [3] 0.398 µM
inactive: Potency [1] > 11.4 µM | activity change, negative = inhibition [2] 0.93% | activity change, negative = inhibition [4] -22.3% | activity, negative = inhibition [5] 8.64% | Potency [6] > 46 µM | Potency [7] > 46 µM | Potency [8] | Potency [9] | Potency [10] | Potency [11] | Potency [12] | outcome [13]

Cc1cnc(CNc2cc(-c3cccc(C#N)c3)ncn2)cn1
active: Potency [3] 15.8 µM | Potency [11] 31.6 µM | Potency [12] 35.5 µM
inactive: Potency [1] > 11.4 µM | activity change, negative = inhibition [2] 8.07% | activity change, negative = inhibition [4] 25.8% | activity, negative = inhibition [5] 7.04% | Potency [6] > 46 µM | Potency [7] > 46 µM | Potency [8] | Potency [9] | Potency [10] | Potency [14] | outcome [13]

Cc1cnc(CNc2ncnc3ccc(-c4cccc(NS(C)(=O)=O)c4)cc23)cn1
inactive: Potency [1] > 11.4 µM | activity change, negative = inhibition [2] -5.16% | activity, negative = inhibition [5] -9.12% | Potency [6] > 46 µM | Potency [7] > 46 µM | Potency [9] | activity change, negative = inhibition [15] 32.5% [at 2.29 µM] | Potency [10] | Potency [14] | outcome [13]
active: Potency [3] 3.98 µM | Potency [11] 25.1 µM | Potency [12] 15.8 µM

FC(F)(F)c1ccccc1-c1ccc2ncnc(NC3CC3)c2c1
inactive: Potency [1] > 11.4 µM | activity change, negative = inhibition [2] 10% | activity, negative = inhibition [5] -18.8% | Potency [6] > 46 µM | Potency [7] > 46 µM | Potency [8] | Potency [10] | Potency [14] | outcome [13]
active: Potency [3] 0.316 µM | Potency [16] 1.58 µM | Potency [17] 2 µM | Potency [11] 25.1 µM | Potency [12] 25.1 µM

COc1ccccc1CNc1cc(-c2ccccc2Cl)ncn1
active: Potency [11] 25.1 µM | Potency [12] 15.8 µM
inactive: Potency [1] > 11.4 µM | activity change, negative = inhibition [4] 0.444% | activity, negative = inhibition [5] -1.65% | Potency [6] > 46 µM | Potency [7] > 46 µM | Potency [8] | Potency [10] | Potency [14] | outcome [13]

CN1CCN(c2ncc3nc(-c4cn(C)c5ccccc45)c(=O)n(Cc4cccs4)c3n2)CC1
active: Potency [18] 2.51 µM
inactive: Potency [1] > 11.4 µM | activity change, negative = inhibition [4] 3.65% | Potency [6] > 9.22 µM | Potency [7] > 46 µM | Potency [9] | Potency [11] | Potency [12] | Potency [14] | outcome [13]

Cc1cnc(CNc2ncncc2-c2ccccc2C)cn1
active: Potency [3] 25.1 µM | Potency [17] 7.94 µM
inactive: Potency [1] > 11.4 µM | activity change, negative = inhibition [2] 3.21% | activity change, negative = inhibition [4] -3.77% | activity, negative = inhibition [5] -10.5% | Potency [6] > 46 µM | Potency [7] > 46 µM | Potency [8] | Potency [9] | Potency [10] | Potency [11] | Potency [19] | Potency [14] | outcome [13]
